VP16 counter – VP16 counterscreen qHTS for inhibitors of ROR gamma transcriptional activity. Drosophila S2 Gal4-VP16 UAS-luciferase, luminescence, 20 h. Potency, µM (top dose mostly 53.6 µM), usual class: inhibitors. 310,000 compounds, 3.5% hits;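 further: Gal4-VP16 expression switched on by copper sulfate through the metallothionein promoter; nearly all actives have a fitted effect of over 50% in size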
RORg inh – qHTS for inhibitors of ROR gamma transcriptional activity; Drosophila S2 Gal4-RORgamma UAS-luciferase reporter, 20 h; Potency, µM (series often up to 53.6 µM), usual class: inhibitors; 310,000 compounds, 5.4% hits; further: nearly all actives have a fitted effect of over 60% in size
Target sequence (P51450 whole entry, looked up, the tested form may be a part): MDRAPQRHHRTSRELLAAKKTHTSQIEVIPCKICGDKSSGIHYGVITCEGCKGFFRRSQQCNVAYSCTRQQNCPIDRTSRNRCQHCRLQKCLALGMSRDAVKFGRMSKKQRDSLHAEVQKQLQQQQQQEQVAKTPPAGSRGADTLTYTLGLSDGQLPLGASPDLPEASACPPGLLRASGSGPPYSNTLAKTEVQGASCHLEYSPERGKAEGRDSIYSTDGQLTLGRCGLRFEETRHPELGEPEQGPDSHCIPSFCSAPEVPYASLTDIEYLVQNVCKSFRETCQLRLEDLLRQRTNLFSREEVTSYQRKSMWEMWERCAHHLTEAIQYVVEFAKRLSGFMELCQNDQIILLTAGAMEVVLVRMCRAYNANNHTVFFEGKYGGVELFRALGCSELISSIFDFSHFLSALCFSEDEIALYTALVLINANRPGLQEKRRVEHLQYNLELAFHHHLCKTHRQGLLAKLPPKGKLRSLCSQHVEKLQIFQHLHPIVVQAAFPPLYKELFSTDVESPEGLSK
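Stably transfected Drosophila Schneider cells are the test system, with ROR gamma fused to Gal4 and luciferase under UAS control; luminescence is read after 20 hr of 700 uM copper sulfate induction at ambient temperature.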
Luc counter – Counterscreen for Luciferase (Kinase-Glo TM) Inhibition; Luciferin 4-monooxygenase (Photuris pensylvanica), Q27757; Kinase-Glo luciferase, ATP luminescence, 8 min; Potency, µM (doses to about 38.3 µM), most hits filed as inhibitors; 200,000 compounds, 0.28% hits; further: nearly all actives have a fitted effect of over 60% in size
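Recombinant Kinase-Glo luciferase, 10 uM ATP (linear range), luciferin; imidazole pH 7.2 / KCl / MgCl2 / Tween / BSA buffer; 8 min RT; luminescence.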
Large screens that a line does not name were inactive. The list is not random: actives were taken first. Their share in the collection is about 6.2%. The call rests on the fitted dose curve; in most records, active means well fitted curve in the direction sought with a large enough effect; inconclusive means small, poorly fitted or top-dose-only effect, or another doubt; inactive means no such curve, though single readings can be large; an effect the other way counts as inactive or inconclusive.

CCCCNC(=S)N/N=C/c1ccc(C)s1	VP16 counter 2.5µM, RORg inh 1µM
O=C(c1cc(C(F)(F)F)cc(C(F)(F)F)c1)N1CCC2(CCCN(c3ccccc3)C2)CC1	RORg inh inconclusive
O=C(NCc1ccc2c(c1)OCO2)c1ccccc1	RORg inh inconclusive
Cc1nc2c(c(=O)[nH]1)CSCC2	none (no result: Luc counter)
COc1cc2nc(N3CCN(c4cc(C)ccc4C)CC3)nc(N)c2cc1OC	VP16 counter 16µM, RORg inh 16µM (no result: Luc counter)
NC(=S)Nc1cccc2cn[nH]c12	none
CN(C)/C=C1\C(=O)Nc2ccccc21	none
Cc1cc(C(=O)N/N=C/C=C/c2ccccc2)c(C)o1	VP16 counter 11.2µM, RORg inh 7.94µM
CCOc1ccc(NC(=O)CNC(=O)c2nn(-c3ccc(OC)c(OC)c3)c(=O)c3ccccc23)cc1	none (no result: Luc counter)
CC1CC(C)CN(C(=O)c2cc3cc(Br)cc(Br)c3o2)C1 (configuration not stated)	none
COc1ccc(CNC(=O)/C(C#N)=C2\N=C(NC(=O)c3cccs3)c3ccccc32)cc1	none
COc1ccc(CN2C(=O)/C(=C/c3ccncc3)SC2=S)cc1	VP16 counter inconclusive, RORg inh inconclusive
COc1ccc(C2(C)NC(=O)N(CC(=O)Nc3ccc(-c4nc5ccc(C)cc5s4)cc3)C2=O)cc1 (configuration not stated)	none
O=C(CSc1cccc2cccnc12)N1CCCC1	none (no result: VP16 counter)
S=c1[nH]ncn1-c1ccccn1	RORg inh inconclusive
COc1ccc(C(=O)NC(=S)N2CC(C)OC(C)C2)cc1 (configuration not stated)	VP16 counter 6.31µM, RORg inh 5.62µM
Cc1cccc(N=C2NN=C(c3c(C)[nH]c4ccccc34)CS2)c1	VP16 counter inconclusive
CS(=O)(=O)N(Cc1ccccc1)c1ccc(C(=O)N2CCc3ccccc3C2)cc1	RORg inh inconclusive
Cc1c(C)c(C)c(C(=O)CCc2cccc(NC(=O)CCC(=O)O)c2)c(C)c1C	none (no result: Luc counter)
c1ccc2cc(NCNc3ccc4ccccc4c3)ccc2c1	none (no result: VP16 counter, RORg inh)
COC(=O)c1cc(C(=O)Nn2cnnc2)cc([N+](=O)[O-])c1	none (no result: Luc counter)
O=C(Nc1ccc2c(c1)OCO2)c1cccs1	Luc counter 8.9µM
CC(C)C[C@H](NC(=O)[C@H](Cc1ccccc1)NC(=O)[C@@H]1CCCN1C(=O)[C@H](CC(=O)O)NC(=O)[C@@H]1CCC(=O)N1)C(=O)N[C@@H](CCCN=C(N)N)C(=O)N[C@@H](Cc1ccccc1)C(N)=O	none (no result: Luc counter)
CN(C)/C(=N\S(=O)(=O)c1ccc(Br)cc1)c1ccccc1	none (no result: Luc counter)
O=C(Nc1cccc(-c2ccc3nncn3n2)c1)C(F)(F)F	VP16 counter inconclusive (no result: Luc counter)
Nc1ncnc2c1ncn2[C@@H]1O[C@H](COP(=O)(O)O)[C@@H](O)[C@H]1O	none (no result: Luc counter)
CC1(C)CC(=O)C(C2C3=C(CC(C)(C)CC3=O)OC3=C2C(=O)CC(C)(C)C3)=C(O)C1	none (no result: Luc counter)
CC(C)CN1CCCC2(CCN(C(=O)c3cc(C(F)(F)F)cc(C(F)(F)F)c3)CC2)C1	none
CC(=O)c1cccc(NC(=S)NC(=O)Cc2ccccc2)c1	VP16 counter 5µM, RORg inh 1.4µM
COc1ccc(N2CCN(S(=O)(=O)c3ccc4c(c3)CC(C)N4C(=O)C3CC3)CC2)cc1 (configuration not stated)	none (no result: Luc counter)
C=C(C)C(O)/C=C/c1ccc(C(F)(F)F)cc1 (configuration not stated)	none
Cc1cc(C(=O)N/N=C/c2ccccc2)c(C)o1	none (no result: Luc counter)
Cc1nc2cc(NC(=O)CCS(=O)(=O)c3ccccc3)ccc2s1	VP16 counter inconclusive, RORg inh 15.8µM
O=C(CN1C(=O)C(=O)N(Cc2ccco2)C1=O)NC1CCCCC1	none
CCOC(=O)c1cc(C)sc1NC(=S)Nc1ccccc1	VP16 counter 3.2µM, RORg inh inconclusive
COc1ccccc1OCC(=O)NNC(=O)c1c(-c2ccccc2Cl)noc1C	none
O=C(N/N=C/c1cc(Br)c(O)c(Br)c1)c1cccc(C(F)(F)F)c1	none
Brc1ccc(C2=N[C@@H](Cc3ccccc3)CO2)cc1	RORg inh inconclusive
Cc1cccc(NC(=S)NCCc2c[nH]c3ccccc23)c1	VP16 counter 1µM, RORg inh 2.5µM
O=C(CSc1nncs1)Nc1ccc(S(=O)(=O)N2CCCC2)cc1	none
Cc1ccccc1C(=O)NC(=S)Nc1ccc(S(=O)(=O)N(C)c2ccccc2)cc1	VP16 counter inconclusive, RORg inh 11µM

Screening data deposited in PubChem BioAssay by National Center for Advancing Translational Sciences (NCATS).
